Results on 40 molecules are retold here after PubChem BioAssay (NCATS).

Inconclusive results are not listed. Activity calls are given as the source filed them. The call rests on the fitted dose curve; in most records, active means well fitted cell-killing curve with a large enough effect; inconclusive means small, poorly fitted or top-dose-only effect, or effect the other way; inactive means no such curve, though single readings can be large or run the other way.
Potency means the concentration at half of the fitted maximal effect.

A short description of the assay: Quantitative High-Throughput drug screen in 47 multiple myeloma cell lines against the NCATS MIPE library collection: XG6_PLB cell viability assay (AID 1919865). Further: nearly all actives have a fitted effect of over 40% in size. Conditions: XG6 myeloma viability, CellTiter-Glo ATP luminescence, 48 h; series mostly up to 45.8 µM; viability (% of control): at the top concentration. The source says: PI: Beverly A. Mock Ph.D.
Laboratory of Cancer Biology and Genetics,
Center for Cancer Research, National Cancer Institute,
National Institute of Health, Bethesda, Maryland
Drug resistance and disease progression are common in multiple myeloma (MM) patients, underscoring the need for new therapeutic combinations. […] We hypothesized that effective combinations would reduce MYC expression and enhance p16 activity. […] These preclinical data identify potentially useful drug combinations for evaluation in drug-resistant MM and reveal potential mechanisms of combined drug sensitivity.
Described herein is the primary MIPE qHTS used to cherrypick compounds. Validated compounds were then further tested for potential synergistic activiy.
[1] Peat TJ, Gaikwad SM, Dubois W, Gyabaah-Kessie N, Zhang S, Gorjifard S, Phyo Z, Andres M, Hughitt VK, Simpson RM, Miller MA, Girvin AT, Taylor A, Williams D, D'Antonio N, Zhang Y, Rajagopalan A, Flietner E, Wilson K, Zhang X, Shinn P, Klumpp-Thomas C, McKnight C, Itkin Z, Chen L, Kazandijian D, Zhang J, Michalowski AM, Simmons JK, Keats J, Thomas CJ, Mock BA. Drug combinations identified by high-throughput screening promote cell cycle transition and upregulate Smad pathways in myeloma. Cancer Lett. 2023 Aug 1;568:216284. doi: 10.1016/j.canlet.2023.216284. Epub 2023 Jun 24. PMID: 37356470; PMCID: PMC10408729.
SEQUENCE No. (e.g., 1, 2, 3, etc.); […] (e.g., Cells, Incubation, Reagent, etc.); VALUE and DESCRIPTION.
1; Cells; 5 uL; white, solid bottom 1536-well Greiner assay plate.
2; Compounds; 23 nL; Kalypsis pin tool (Wako USA) equipped with a 1536-well pin head to transfer to the assay plates.
3; Incubation; 48 hours; 37C incubation.
4; Reagent;5uL; CellTiter Glo (Promega).
5; Detector; 425V; Luminescence; Viewlux PerkinElmer.
NOTES (numbers refer to Sequence numbers above)
1. The cell-based screening methods employed in this study were like those previously published. Briefly, the corresponding myeloma cell lines were screened in 1,536-well plates with 500 cells, 5-uL per well for inhibition of cell viability (assessed by measuring ATP levels with CellTiterGlo).
2. NCATS MIPE 4.0 library of approved and investigational drugs were added using the Kalypsis pin tool. Wells treated with DMSO only for 100% viability and media only for 0% viability were used as controls.
3. The assay plates were covered and incubated for 48 hours in a 37C, 5% CO2 incubator with controlled humidity.
4. After 48 hours, CellTilter-GloTM luminescent substrate mix (Promega) reagent was added to the assay plate and plates we incubated for 5 min at room temperature.
5. Signal was measured as median relative luminescence units on a ViewLux (PerkinElmer) multiplate reader.
[1] Heske CM, Davis MI, Baumgart JT, Wilson K, Gormally MV, Chen L, Zhang X, Ceribelli M, Duveau DY, Guha R, Ferrer M, Arnaldez FI, Ji J, Tran HL, Zhang Y, Mendoza A, Helman LJ, Thomas CJ. Matrix Screen Identifies Synergistic Combination of PARP Inhibitors and Nicotinamide Phosphoribosyltransferase (NAMPT) Inhibitors in Ewing Sarcoma. Clin Cancer Res. 2017 Dec 1;23(23):7301-7311. doi: 10.1158/1078-0432.CCR-17-1121. Epub 2017 Sep 12. PMID: 28899971; PMCID: PMC6636827.
As for `COc1cc2c(cc1OC)CN(CCc1ccc(NC(=O)c3cc(OC)c(OC)cc3NC(=O)c3cnc4ccccc4c3)cc1)CC2`, the Potency was 18.7 µM (active).
For `O=C(Nc1ccccc1-c1cn2c(CN3CCNCC3)csc2n1)c1cnc2ccccc2n1`, the Potency was 9.35 µM (active).
For `CCOc1ccc(Nc2nc(-c3c(C)nc4ccccn34)cs2)cc1`, the “viability (% of control)” value is 37.4% (inactive).
The same measure, in the same setting: then `NC[C@@H]1O[C@@H](O[C@H]2[C@@H](O)[C@H](O[C@@H]3[C@@H](O)[C@@H](N)C[C@H](N)[C@H]3O[C@H]3O[C@H](CN)[C@@H](O)[C@@H](O)[C@H]3N)O[C@H]2CO)[C@H](N)[C@@H](O)[C@@H]1O`, with 112% (inactive).
Turning to `O=c1c(O)c(-c2ccc(O)cc2)oc2cc(O)cc(O)c12`, the Potency is 14.8 µM (active).
Consider `O=C1C(Cl)=C(NCCN2CCOCC2)C(=O)c2ncccc21`, for which the Potency was 7.43 µM (active).
Regarding `O=C(O)C(O)Cc1ccc(O)c(O)c1` (stereo not given), the “viability (% of control)” value is 92.3% (inactive).
As for `CC[C@H]1OC(=O)[C@H](C)C(=O)[C@H](C)[C@@H](O[C@H]2O[C@H](C)C[C@H](N(C)C)[C@@H]2O)[C@](C)(OC)C[C@@H](C)C(=O)[C@H](C)[C@H]2N(CCCCn3cnc(-c4cccnc4)c3)C(=O)O[C@]12C`, the Potency is 4.69 µM (active).
In the case of `Oc1ccc(C2CCN(c3ccnc4ccccc34)CC2)cc1O`, the Potency is 6.62 µM (active).
Consider `NS(=O)(=O)c1cccc2c1C(=O)c1cccc(O)c1C2=O`, for which the Potency was 0.372 µM (active).
In the case of `NC(CO)(CO)CCc1ccc(Sc2cccc(OCc3ccccc3)c2)cc1Cl`, the Potency is 20.9 µM (active).
With `COC1CCC(N(C(=O)C2CCC(C)CC2)c2cc(C3=CCCCC3)sc2C(=O)O)CC1` (stereo not given), the Potency was 23.5 µM (active).
For `COc1cc(NC(=O)c2ccc(-c3ccc(Cl)cc3)o2)cc(OC)c1`, the Potency is 1.66 µM (active).
As for `O=C1NC(=O)C(=Cc2cccc(C(F)(F)F)c2)S1`, the Potency was 20.9 µM (active).
Consider `C=CCc1ccc(O)c(-c2ccc(O)c(CC=C)c2)c1`, for which the Potency was 14.8 µM (active).
Still for that read-out and setting: then `CCC(=O)NC[C@H](Cc1ccc(OCCc2nc(-c3ccccc3)oc2C)cc1)NC(C)=CC(=O)c1ccc(C(F)(F)F)cc1`, with 16.6 µM (active); and `Clc1ccc(CCC(Cn2ccnc2)Sc2c(Cl)cccc2Cl)cc1` (stereo not given), with 23.5 µM (active); and `C[C@]12CC[C@@H]3c4ccc(O)cc4C[C@@H](CCCCCCCCCS(=O)CCCC(F)(F)C(F)(F)F)[C@H]3[C@H]1CC[C@H]2O` (stereo not given in full), with 6.62 µM (active).
Regarding `COc1cc(Nc2ncc(F)c(Nc3ccc4c(n3)NC(=O)C(C)(C)O4)n2)cc(OC)c1OC`, the Potency is 1.66 µM (active).
As to `O=c1c(-c2ccc(O)cc2)coc2cc(O)ccc12`, the “viability (% of control)” value was 119% (inactive).
With `COC(=O)N[C@H](C(=O)N1CCC[C@@H]1c1ncc(-c2ccc(-c3ccc(-c4cnc([C@@H]5CCCN5C(=O)[C@@H](NC(=O)OC)C(C)C)[nH]4)cc3)cc2)[nH]1)C(C)C`, the Potency was 26.4 µM (active).
Take `CO[C@H]1C=CC=C(C)C(=O)NC2=CC(=O)C(NCCN(C)C)=C(C[C@@H](C)C[C@H](OC)[C@@H](O)[C@@H](C)C=C(C)[C@@H]1OC(N)=O)C2=O`: the Potency was 0.105 µM (active).
For the molecule `Cc1ccc(C(C)(O)c2nc3ccccc3s2)c(C)c1` (stereo not given), the “viability (% of control)” value is 113% (inactive).
Regarding `CO[C@@H](C(=O)N1Cc2[nH]nc(NC(=O)c3ccc(N4CCN(C)CC4)cc3)c2C1)c1ccccc1`, the Potency is 20.9 µM (active).
For `Nc1ncnc2c1nc(Cl)n2[C@@H]1O[C@H](CO)[C@@H](O)[C@@H]1O`, the Potency is 1.18 µM (active).
The same measure, in the same setting: then `O=C(Nc1ccccc1Br)N[C@@H]1CCN(c2ccc(C(F)(F)F)cn2)C1`, with 23.5 µM (active); and `CN(C)Cc1cccc(N=C(c2ccccc2)c2c(O)[nH]c3cc(C(=O)N(C)C)ccc23)c1`, with 18.7 µM (active).
As to `CON=C(C(=O)N[C@@H]1C(=O)N2C(C(=O)OCOC(=O)C(C)(C)C)=C(C=Cc3scnc3C)CS[C@H]12)c1csc(N)n1`, the Potency was 26.4 µM (active).
As to `CC(C)(Cc1ccc2ccccc2c1)NC[C@@H](O)COc1cccc(Cl)c1C#N`, the “viability (% of control)” value is 114% (inactive).
The same measure, in the same setting: in the case of `O=C(NC1CCOCC1)c1ccc(-c2cc(-c3cn[nH]c3-c3ccccn3)ccn2)cc1` it was 118% (inactive).
Consider `Cc1[nH]c(C=C2C(=O)Nc3ccc(S(=O)(=O)Cc4c(Cl)cccc4Cl)cc32)c(C)c1C(=O)N1CCC[C@H]1CN1CCCC1`, for which the Potency is 8.33 µM (active).
On to `N#Cc1ccc(NC(=O)Nc2ccccc2Br)c2n[nH]nc12`, for which the Potency was 5.26 µM (active).
For the molecule `CC1(C)O[C@H]2C[C@@H]3[C@H]4CCC5=CC(=O)C=C[C@]5(C)[C@@]4(F)[C@@H](O)C[C@]3(C)[C@]2(C(=O)CO)O1`, the “viability (% of control)” value was 86.2% (inactive).
In the case of `CC=CCC=CCCC(=O)[C@H]1O[C@@H]1C(N)=O`, the Potency is 18.7 µM (active).
In the case of `O=c1c(-c2ccc(O)cc2)coc2cc(OC3O[C@H](CO)[C@H](O)[C@H](O)[C@H]3O)cc(O)c12` (stereo not given in full), the Potency is 1.32 µM (active).
Turning to `C[N+]1(C)[C@@H]2CC(OC(=O)[C@H](CO)c3ccccc3)C[C@H]1[C@H]1O[C@@H]12` (stereo not given in full), the Potency was 23.5 µM (active).
`O=c1[nH]cnc2c1ncn2[C@H]1CC[C@@H](CO)O1`: the “viability (% of control)” value is 110% (inactive).
As to `COc1cc2ncnc(-n3nc(-c4ccccn4)nc3N)c2cc1OC`, the Potency is 1.05 µM (active).
As to `COc1cc2ncnc(Nc3ccc(F)c(Cl)c3)c2cc1OCCCN1CCOCC1`, the Potency was 0.0762 µM (active).
As for `O=c1c(-c2ccc(O)cc2)coc2cc(O[C@@H]3O[C@H](CO)[C@H](O)[C@H](O)[C@H]3O)ccc12`, the “viability (% of control)” value is 117% (inactive).
